Results taken from PubChem BioAssay (EPA / NIEHS).
Results filed as inconclusive are left out. Activity calls are given as the source filed them. How the source made its calls, unless noted: active means hit-call score of the fitted dose curve at least 0.9, where 1 is the maximum; inactive means score below 0.9.

Columns and labels:
[1] = target: Estrogen receptor (Homo sapiens) (UniProt P03372); test: CCTE_Deisenroth_AIME_384WELL_LUC_Shift: CCTE's 384-well Estrogen Receptor Transactivation Assay with AIME metabolic competence data shift (ERTA luciferase; difference in metabolism positive and negative), Deisenroth Lab (AID 2284041);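 further: shift is response with S9 minus without S9 so positive means metabolism raised ER signal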
In short: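 Here, parent compounds undergo 2 h phase I metabolism by PB/BNF-induced rat S9 before 24 h transactivation in VM7Luc4E2 cells; the curve models S9-positive minus S9-negative response over a 10-point series.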

[2] = CCTE_Shafer_MEA_dev_burst_rate: CCTE's Neural Network Formation Assay for Burst Rate, Shafer Lab (AID 2284042);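 on AC50: potency for loss of burst rate below DMSO control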
In short: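 Exposure ran continuously over 12 days of network development in rat cortical cultures, with compound refreshed during full media changes on DIV 5 and 9. Single-electrode bursts per recording time, well-mean over active electrodes, trapezoidal AUC across days 5–12, fitted downward relative to DMSO.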

[3] = CCTE_Shafer_MEA_dev_bursting_electrodes_number: CCTE's Neural Network Formation Assay for Number of Bursting Electrodes, Shafer Lab (AID 2284043; active means hit-call score of the fitted dose curve at least 0.9, where 1 is the maximum;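 on AC50: potency is for loss of bursting electrodes relative to DMSO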)
In short: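 Counted: electrodes with burst rate ≥1 per 2 min in each well. Cells: primary rat cortex, 1.5 x 10^5/well, on 16-electrode MEA wells. Exposure: DIV 0–12, compound renewed DIV 5 and 9. Recording days 5, 7, 9, 12; AUC vs DMSO baseline.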

[4] = CCTE_Shafer_MEA_dev_per_burst_interspike_interval: CCTE's Neural Network Formation Assay for Burst Interspike Interval, Shafer Lab (AID 2284044);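 further: mean spike spacing inside bursts as AUC over recordings on days 5 7 9 12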;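 on AC50: potency for a decrease of within-burst interspike interval below DMSO level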
In short: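 Primary rat cortical neurons on 48-well MEA plates, exposed from day 0 through day 12, treatment renewed at DIV 5 and 9. Within-burst interspike interval recorded days 5, 7, 9, 12, well-averaged, summarised as AUC; negative fit versus DMSO.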

[5] = CCTE_Shafer_MEA_dev_burst_duration_mean: CCTE's Neural Network Formation Assay for Mean Burst Duration, Shafer Lab (AID 2284045);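 on AC50: curve fitted for loss meaning shorter burst duration than DMSO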
In short: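 Network-formation assay in primary rat cortical neurons; treatment spans twelve days of development. Mean burst duration per well is integrated by trapezoidal AUC and fitted in the loss-of-signal direction against DMSO baseline.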

[6] = CCTE_Shafer_MEA_dev_inter_network_spike_interval_mean: CCTE's Neural Network Formation Assay for Mean Inter-network Spike Interval, Shafer Lab (AID 2284047)
In short: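 Mean time between consecutive network-spike peaks, recorded extracellularly (adaptive spike detection) on DIV 5, 7, 9 and 12, summarized as trapezoidal AUC. Rat cortical cultures on MEAs dosed continuously days 0–12, re-dosed at feeds; loss-of-signal fit relative to DMSO.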

[7] = CCTE_Shafer_MEA_dev_network_spike_number: CCTE's Neural Network Formation Assay for Number of Network Spikes, Shafer Lab (AID 2284048);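 further: synchronized bursts across electrodes counted on days 5 7 9 12 and integrated as AUC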;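 on AC50: fit as a loss of signal meaning fewer network spikes than DMSO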
In short: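 Extracellular recordings from 16-electrode wells track network formation in rat cortical cultures under continuous treatment from plating. The endpoint is network spike number, expressed as AUC across DIV 5–12 relative to DMSO vehicle.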

[8] = CCTE_Shafer_MEA_dev_network_spike_peak: CCTE's Neural Network Formation Assay for Mean Number of Electrodes in Network Spike, Shafer Lab (AID 2284049);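 on AC50: fitted for loss of signal meaning fewer electrodes in network spikes than DMSO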
In short: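 Continuous 12-day exposure of rat cortical cultures, starting at plating, on MEA plates. Endpoint: electrodes participating in network-spike peaks, AUC across DIV 5–12, DMSO as negative control.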

[9] = CCTE_Shafer_MEA_dev_spike_duration_mean: CCTE's Neural Network Formation Assay for Mean Spike Duration, Shafer Lab (AID 2284051);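 further: mean network spike duration pooled as area under curve over DIV 5 to 12 recordings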;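 on AC50: potency for a decrease in mean network spike duration versus DMSO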
In short: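 Spontaneous activity was recorded on days 5, 7, 9 and 12 from rat cortical cultures grown on microelectrode arrays and dosed continuously from day 0, with media and compound renewed after the DIV 5 and 9 recordings. Network-spike duration was collapsed by area under the curve.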

DIO2 (gene 1734) = test: CCTE_GLTED_hDIO2: CCTE's human Deiodinase 2 (DIO2) Inhibition Assay, Great Lakes Toxicology and Ecology Division (GLTED) Lab (AID 2284050; active means hit-call score of the fitted dose curve at least 0.9, where 1 is the maximum)
In short: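 Triplicate cell-free incubations (3 h) of human DIO2 with chemical preceded colorimetric Sandell-Kolthoff quantitation of liberated iodide; DMSO served as negative control for curve fitting.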

Measured: AC50

Estrogen receptor (Homo sapiens), sequence (P03372 whole entry, looked up): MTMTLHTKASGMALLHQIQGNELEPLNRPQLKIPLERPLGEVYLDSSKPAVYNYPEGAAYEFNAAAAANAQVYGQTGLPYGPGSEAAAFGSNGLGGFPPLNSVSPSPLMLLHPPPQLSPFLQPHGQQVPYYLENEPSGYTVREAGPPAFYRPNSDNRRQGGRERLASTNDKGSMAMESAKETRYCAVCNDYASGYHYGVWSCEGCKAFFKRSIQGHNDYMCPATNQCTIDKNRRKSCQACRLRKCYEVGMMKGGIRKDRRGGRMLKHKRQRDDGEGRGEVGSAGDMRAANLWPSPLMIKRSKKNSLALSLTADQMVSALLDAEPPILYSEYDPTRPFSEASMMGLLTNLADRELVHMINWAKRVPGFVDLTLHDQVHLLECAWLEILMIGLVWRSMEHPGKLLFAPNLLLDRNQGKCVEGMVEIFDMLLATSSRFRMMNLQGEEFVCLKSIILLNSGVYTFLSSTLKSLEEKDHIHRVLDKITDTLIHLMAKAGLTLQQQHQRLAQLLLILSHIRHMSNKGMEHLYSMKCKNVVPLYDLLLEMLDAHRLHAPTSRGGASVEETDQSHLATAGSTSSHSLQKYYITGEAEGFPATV

Cc1cc(Cl)ccc1OC(C)C(=O)O (centres undefined)
inactive: [1]

OC(Cc1ccccc1Cl)(Cn1[nH]cnc1=S)C1(Cl)CC1 (centres undefined)
inactive: [5] | [6]
active: [2] 29.4 µM | [3] 29.9 µM | [4] 11.2 µM | [7] 24.4 µM | [8] 50 µM | [9] 33.6 µM

CCOCn1c(-c2ccc(Cl)cc2)c(C#N)c(Br)c1C(F)(F)F
inactive: [6]
active: [2] 4.86 µM | [3] 4.44 µM | [4] 1.61 µM | [5] 2.71 µM | [7] 7.36 µM | [8] 8.42 µM | [9] 6.23 µM

CNC(=O)O/N=C/C(C)(C)S(C)(=O)=O
inactive: [1]

C=CC(F)(C(F)(F)F)C(F)(F)C(F)(F)F (centres undefined)
inactive: [2] | [3] | [4] | [5] | [6] | [7] | [8] | [9]

O=S1(=O)OC(c2cc(Br)c(O)c(Br)c2)(c2cc(Br)c(O)c(Br)c2)c2ccccc21
active: DIO2 (gene 1734) 36.4 µM
inactive: [1]

CS(=O)(=O)c1ccc(C(=O)C2C(=O)CCCC2=O)c(Cl)c1COCC(F)(F)F
inactive: [2] | [4] | [5] | [6] | [7] | [8] | [9]

CC1(C)[C@H](C(=O)O[C@H](C#N)c2cccc(Oc3ccccc3)c2)[C@@H]1/C=C(\Cl)C(F)(F)F
inactive: [2] | [4] | [5] | [6]
active: [3] 12.9 µM | [7] 1.35 µM | [8] 8.95 µM | [9] 12.9 µM

N#CCC#N
active: DIO2 (gene 1734) 48.8 µM
inactive: [1]

CC(F)(F)CC(F)(F)F
inactive: [2] | [4] | [5] | [6] | [7] | [8] | [9]

Cc1cc(C(F)(C(F)(F)F)C(F)(F)F)ccc1NC(=O)c1cccc(I)c1C(=O)NC(C)(C)CS(C)(=O)=O
active: [3] 11.3 µM | [8] 18 µM | [9] 11.3 µM
inactive: [2] | [4] | [5] | [6] | [7]

O=C1c2ccccc2C(=O)C1C(=O)C(c1ccccc1)c1ccc(Cl)cc1 (centres undefined)
active: DIO2 (gene 1734) 91.9 µM

CCN(CCO)CCO
inactive: [1]

CC(=Cc1ccccc1)[N+](=O)[O-]
active: DIO2 (gene 1734) 41.8 µM
inactive: [1]

FC(F)OCC(F)(F)C(F)(F)F
inactive: [2] | [3] | [4] | [5] | [6] | [7] | [8] | [9]

O=C(O)COc1ccc(Cl)cc1
inactive: [1]

NC(=O)c1ccc(N)nc1
active: [2] 8.62 µM | [3] 5.44 µM | [4] 8.19 µM | [5] 8.66 µM | [7] 7.35 µM | [8] 4.53 µM | [9] 7.59 µM
inactive: [6]

CCCCCCCCCCCCc1cccc(S(=O)(=O)O)c1
active: DIO2 (gene 1734) 90.4 µM

Cc1ccccc1OP(=O)(Oc1ccccc1C)Oc1ccccc1C
active: [3] 15 µM | [8] 18.7 µM | [9] 21.4 µM
inactive: [2] | [4] | [5] | [6] | [7]

CCOc1ccc(N)cc1
inactive: [1]

C=CCOC(F)(C(F)(F)F)C(F)(F)F
active: [8] 0.0255 µM
inactive: [2] | [3] | [4] | [5] | [6] | [7] | [9]

CC(C)[C@@H](Nc1ccc(C(F)(F)F)cc1Cl)C(=O)OC(C#N)c1cccc(Oc2ccccc2)c1 (some centres undefined)
active: [3] 14.5 µM | [8] 20.9 µM | [9] 25.8 µM
inactive: [2] | [4] | [5] | [6] | [7]

O=S(=O)(F)C(F)(F)C(F)(F)C(F)(F)C(F)(F)F
inactive: [2] | [3] | [4] | [5] | [6] | [7] | [8] | [9]

CNC(=O)CSP(=O)(OC)OC
inactive: [2] | [3] | [4] | [5] | [6] | [7] | [8] | [9]

O=[N+]([O-])c1ccc(Cl)c([N+](=O)[O-])c1
active: DIO2 (gene 1734) 30.3 µM

CCC[CH2][Sn]([Cl])([Cl])[CH2]CCC
inactive: [1]

CC(=O)C(F)(F)C(F)(F)F
inactive: [2] | [3] | [4] | [5] | [6] | [7] | [8] | [9]

N#Cc1cccnc1
inactive: [1]
